# High-throughput results deposited in PubChem BioAssay by National Center for Advancing Translational Sciences (NCATS).
# LT uptake inh = blocks cellular internalization of anthrax lethal toxin; Potency, µM (top dose mostly 40 µM), without a hit: at the top dose activity change, negative = inhibition, usual class: inhibitors; AID 912; 70,000 compounds, 0.67% hits; Cells, anthrax lethal toxin internalization, FRET ratio (460/530); also: % is scaled to controls: 0 for no effect and ±100 for the full control effect; nearly all actives have a fitted effect of over 50% in size
# SmPrx2 inh = Schistosoma mansoni Prx2 inhibition; S. mansoni Prx2 activity coupled to TGR/GSH (TGR is thioredoxin glutathione reductase), NADPH fluorescence loss, qHTS; Potency, µM; 65,000 compounds, 0.07% hits; AID 448
#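 Enzyme mix: 100 uM NADPH, 25 nM TGR, 700 uM GSH, 50 nM Prx2 in 100 mM phosphate pH 7.4, 10 mM EDTA, 0.01% Tween-20. 15 min RT with compound; NADPH/GSH added, H2O2 starts reaction; NADPH fluorescence read 8 min.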
# AmpC inh no det = blocks E. coli AmpC beta-lactamase in absence of detergent. P00811. AmpC nitrocefin hydrolysis, absorbance 480 nm, no detergent. Potency, µM (top dose mostly 28.7 µM), for inactives: at the top dose activity change, negative = inhibition. 71,000 compounds, 1.8% hits; also: % of control where 0% means no effect
# Target sequence (P00811 whole entry, looked up): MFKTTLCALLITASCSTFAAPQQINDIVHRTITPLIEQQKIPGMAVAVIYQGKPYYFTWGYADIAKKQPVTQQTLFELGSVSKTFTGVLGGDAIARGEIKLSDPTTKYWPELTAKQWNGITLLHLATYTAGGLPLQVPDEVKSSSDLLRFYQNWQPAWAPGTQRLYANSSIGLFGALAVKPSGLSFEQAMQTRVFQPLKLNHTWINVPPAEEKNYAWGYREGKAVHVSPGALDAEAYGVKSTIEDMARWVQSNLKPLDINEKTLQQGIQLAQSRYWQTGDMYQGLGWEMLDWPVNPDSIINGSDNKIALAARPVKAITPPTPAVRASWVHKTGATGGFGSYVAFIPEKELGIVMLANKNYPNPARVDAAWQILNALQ
#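 AmpC, 20 mM phosphate pH 7.0; 15 min cpd preinc, RT; start with nitrocefin (800 uM stock); A480 kinetic read, 20 s intervals, 4 min. No-enzyme wells = negative control.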
# AmpC inh det = AmpC beta-lactamase inhibition, detergent assay | P00811 | purified AmpC, nitrocefin hydrolysis with detergent | Potency, µM (series often up to 28.7 µM), inactives show top-dose activity change, negative = inhibition | 71,000 compounds, 0.09% hits | AID 584; active = well fitted curve in the direction sought with a large enough effect; inconclusive = small, poorly fitted or top-dose-only effect; also: % is scaled to controls: 0 for no effect and ±100 for the full control effect
#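 E. coli AmpC (5.3 nM) in 20 mM phosphate pH 7.0 with 0.01% Triton X-100, preincubated 15 min RT with compound; nitrocefin (2 uL of 800 uM stock) hydrolysis followed by 480 nm absorbance every 20 s over 4 min.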
# Active calls of the source: *; ? = inconclusive; . = no result given; [ ] = another dose, or the depositor's remark. This is a sample that favours compounds with a hit; in the whole collection about 2.4% have one here. Unless noted, calls follow the shape of the full dose curve. Potency is read from the fitted curve at half-maximal effect.
SMILES,LT uptake inh,SmPrx2 inh,AmpC inh no det,AmpC inh det
CCOC(=O)N1CCN(c2c(Nc3ccc4c(c3)OCCO4)c(=O)c2=O)CC1,?,>57,4µM*[single pt active],13%
COc1ccc(OC)c(NC(=O)c2cc3n(n2)C(C(F)(F)F)CC(c2ccc4c(c2)OCO4)N3)c1 (stereo not drawn),-29%,>57,34%,4%
Cc1ccc2c(c1)NC(=O)C(CC(=O)O)O2 (stereo not drawn),-2%,>57,2%,10%
CC1CCCCN1CCNC(=O)c1cc2c(=O)n(C)c3ccccc3c2n1C (stereo not drawn),2.5µM*,>57,38%,10%
NS(=O)(=O)c1cc2c(cc1Cl)=NC(CCC(=O)O)=NS=2(=O)O,-9%[8 µM],>57,-4%[5.75 µM],17%[5.75 µM]
COc1cccc(C2CC(c3ccccc3)Nc3ncnn32)c1 (stereo not drawn),-29%,>57,23%,-1%
CS(=O)(=O)Nc1cccc(-c2nc(Nc3ccc(F)cc3)c3ccccc3n2)c1,10µM*,>57,5%,18%
CCc1ccc(C(=O)CSC2=C(C#N)C(c3ccco3)C(C(C)=O)=C(C)N2)cc1 (stereo not drawn),?,.,13µM*,10%
Cc1c(NC(=O)c2noc3c2CCc2ccccc2-3)c(=O)n(-c2ccccc2)n1C,-14%,>57,4µM*[single pt active],10%
O=C(O)C(C(=O)O)P(=S)(S)c1ccccc1 (stereo not drawn),-1%[8 µM],>57,8%[5.75 µM],-2%[5.75 µM]
Cc1onc(-c2c(F)cccc2Cl)c1C(=O)N[C@@H]1C(=O)N2[C@H]1SC(C)(C)[C@H]2C(=O)O,?,>57,0.025µM*,0.04µM*
CN(C(=O)c1ccccc1C(=O)O)C1CC(C)(C)NC(C)(C)C1,-12%,>57,-5%,11%
Cc1noc(NS(=O)(=O)c2ccc(NC(=O)CCn3c(=O)oc4ccccc43)cc2)c1C,-9%,?,-2%,9%
CN1CCN([C@@H]2Cc3ccccc3Sc3ccc(Cl)cc32)CC1,?,>57,63%,0%
COc1ccc(Cc2nnc(NC(=O)Cc3cccs3)s2)cc1OC,-3%,>57,13µM*,-2%
O=C(c1ccco1)N1CCN(c2ncccn2)CC1,-13%,>57,4µM*[single pt active],14%
CCC1(CC)C(=O)NC(=NCCc2c[nH]c3ccccc23)NC1=O,?,>57,5%,-1%
COc1ccccc1NC(=O)Cn1nnc(-c2ccccc2NC(=O)c2cccs2)n1,-1%,>57,7.9µM*,2%
CCc1ccccc1S(=O)(=O)Cc1ccc(C(=O)NC(C)C)o1,-12%,>57,13%,5%
COc1ccc(-n2cnc3c(sc4nccc(N(C)C)c43)c2=O)cc1,.,>57,-3%,-6%
COc1ccc(NS(=O)(=O)c2ccc3oc(Nc4ccc5c(c4)OCCO5)nc3c2)cc1,13µM*,>57,3.2µM*,13%
O=C(CC1Oc2ccccc2NC1=O)NCCCN1CCOCC1 (stereo not drawn),7%,>57,2%,9%
O=C(Nc1ccc2c(c1)OCO2)c1cc2ncc(Br)cn2n1,3%,>57,16µM*[single pt active],25%
O=C(Nc1ccc2nc(C3CC3)n(Cc3ccc(F)cc3)c(=O)c2c1)c1ccco1,-18%,>57,38%,3%
N#CC1=C2SCN(c3ccccc3)CN2C(=O)CC1c1c(Cl)cccc1Cl (stereo not drawn),?,.,2.5µM*,8%
SMILES,LT uptake inh,SmPrx2 inh,AmpC inh no det,AmpC inh det
C[C@H](N)C(=O)OC(C)(C)Cc1ccc(Cl)cc1,10%,>57,5%,2%
CCOC(=O)N1CCC(NC(=O)c2cc3c(=O)n(C)c4ccccc4c3n2C)CC1,?,>57,158%,14%
O=C(NCCN1CCN(C(=O)NC2CCCCC2)CC1)NC1CCCCC1,-4%,>57,12%,-6%
CCc1ccc(NC(=O)c2cc(CC(C)C)on2)cc1,-29%,>57,4µM*[single pt active],12%
[Cd+2].[Cl-].[Cl-],?,.,-8%,10%
C=C[C@@H]1CN2CC[C@@H]1C[C@H]2[C@H](O)c1ccnc2ccccc12,-12%,>57,-1%,-2%
COc1ccc2cc3cc(C(=O)Nc4ccc5c(c4)OCCO5)oc3nc2c1,1µM*,>57,48%,0%
C[N+](C)(C)CCN[N@@+]1(C)CCCc2ccccc21,-10%[8 µM],>57,-4%[5.75 µM],-3%[5.75 µM]
CC1=C/C(=C\c2ccc3c(c2)OCO3)C(=O)S1,?,>57,13µM*,?
N#Cc1c(NC(=O)Cn2c(=O)oc3ccccc32)oc(-c2ccccc2)c1-c1ccccc1,10µM*,>57,13µM*,1%
CCn1c(SCC(=O)Nc2oc(-c3ccccc3)c(-c3ccccc3)c2C#N)nnc1-c1ccco1,?,>57,?,-3%
O=C(Nc1c2c(nn1-c1ccc(F)cc1)CSC2)c1ccc(S(=O)(=O)N2CCOCC2)cc1,-6%,>57,24%,-1%
COc1ccccc1S(=O)(=O)Cc1ccc(C(=O)N2CCN(c3ccccc3)CC2)o1,4%,>57,97%,1%
Cc1cc(NC(=O)c2cc(CC(C)C)on2)no1,-17%,>57,4µM*[single pt active],12%
Oc1cc(O)cc(/C=C\c2ccc(O)c(O)c2)c1,3%,>57,-23%,-4%
Cc1ccccc1C1CC(c2ccccc2)Nc2ncnn21 (stereo not drawn),-23%,>57,4µM*[single pt active],10%
O=C(NCCC1=CCCCC1)c1ccc2c(=O)n3c(nc2c1)CCCCC3,13µM*,>57,104%,4%
Cc1onc(-c2ccccc2Cl)c1C(=O)N[C@H]1C(=O)N2[C@H]1SC(C)(C)[C@H]2C(=O)O,2%[3.58 µM],>57,0.0016µM*,0.002µM*
O=C(Cn1c(=O)oc2cc(S(=O)(=O)N3CCCC3)ccc21)NC1CCCc2ccccc21 (stereo not drawn),?,>57,2µM*,12%
O=C(Cn1c(=O)sc2ccccc21)Nc1ccc(S(=O)(=O)N2CCCCC2)cc1,-2%,>57,6.3µM*,-4%
CCS(=O)(=O)N1CCC[C@H]2CN3CCc4cc(OC)ccc4[C@@H]3C[C@@H]21,0%,>57,26%,0%
O=C(CSCc1ccco1)c1ccc(Cl)s1,-8%,>57,10µM*,12%
CC(=O)c1cccc(NC(=O)CC2Oc3ccc(C)cc3NC2=O)c1 (stereo not drawn),-5%,>57,4µM*[single pt active],8%
CCCCC[C@H](CC(=O)NO)C(=O)N[C@@H](C(=O)N1CCC[C@H]1CO)C(C)C,4%,>57,-1%,2%
CCCCC(=O)Nc1cc(N(C)C)nc2ccccc12,-3%,>57,8%,-2%
SMILES,LT uptake inh,SmPrx2 inh,AmpC inh no det,AmpC inh det
O=C(Nc1nc(-c2ccc3c(c2)OCO3)cs1)C1COc2ccccc2O1 (stereo not drawn),?,>57,10µM*,12%
c1ccc([C@H](c2cccc3c2ccc2ccccc23)[C@H](c2ccccc2)c2cccc3c2ccc2ccccc23)cc1,3%[8 µM],>57,-14%[5.75 µM],-2%[5.75 µM]
O=C(CCOc1ccccc1)OCC(=O)c1cc2ccccc2o1,-5%,>57,0.63µM*,-3%
CC(C)Cc1cc(C(=O)Nc2ccc3c(c2)OCO3)no1,?,>57,4µM*[single pt active],13%
C[C@@H]1O[C@H](O[C@H]2C[C@@H](O)[C@]3(CO)[C@H]4[C@H](O)C[C@]5(C)[C@@H](C6=CC(=O)OC6)CC[C@@]5(O)[C@H]4CC[C@]3(O)C2)[C@@H](O)[C@H](O)[C@H]1O,?,>57,-3%,1%
CC(=O)N[C@@H](c1ccccc1)[C@]1(C)C[C@H]1[C@@H](C)C(=O)Nc1ccc2ccccc2c1,-25%,>57,111%,0%
